SF-1 inh = inhibitors of human SF-1, primary screen, cell-based, CHO-K1, Gal4-SF-1 LBD, luciferase luminescence | inhibition, % at 10 µM | CHO-K1 Gal4-SF-1 LBD luciferase reporter | 65,000 compounds, 0.55% hits;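 active = inhibition above the mean inhibition of all tested compounds plus 3 SD, cut at about 48% in these data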;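 note: 0% = SF-1 transfected cells with DMSO and 100% = mock-transfected cells lacking SF-1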
Target sequence (Q13285 whole entry, looked up, the tested form may be a part): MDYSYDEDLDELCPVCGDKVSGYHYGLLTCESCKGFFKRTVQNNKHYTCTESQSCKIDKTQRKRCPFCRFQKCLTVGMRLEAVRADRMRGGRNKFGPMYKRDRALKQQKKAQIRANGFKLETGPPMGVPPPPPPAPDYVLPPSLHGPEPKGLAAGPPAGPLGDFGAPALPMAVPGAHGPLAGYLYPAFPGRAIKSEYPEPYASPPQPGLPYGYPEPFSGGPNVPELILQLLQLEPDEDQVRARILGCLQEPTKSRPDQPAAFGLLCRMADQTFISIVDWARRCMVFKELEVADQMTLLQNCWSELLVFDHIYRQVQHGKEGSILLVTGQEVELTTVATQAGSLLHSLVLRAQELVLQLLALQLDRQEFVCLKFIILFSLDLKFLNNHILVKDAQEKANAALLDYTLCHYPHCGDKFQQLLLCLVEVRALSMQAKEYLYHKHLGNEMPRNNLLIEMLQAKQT
Starred values were filed as active, the others as inactive. Only a selection was taken, and hits are over-represented in it overall.

`O=S(=O)(/C=C/c1ccccc1)n1cnc2ccccc21` gave SF-1 inh 5.
`Brc1ccc(-c2cnc(-c3cccs3)o2)cc1` gave SF-1 inh -52.
`COc1cc(NC(=O)C2CC2)c(C(=O)O)cc1OC` gave SF-1 inh -3.
Screening CCCCOc1ccc(OC(=O)c2cccnc2)cc1 returned SF-1 inh 66*.
`COc1ccccc1CC(=O)N1CCN(c2cccc(C(F)(F)F)c2)CC1` gave SF-1 inh 48*.
Screening COC(=O)c1cc(S(=O)(=O)N2CCC(C)CC2)ccc1F returned SF-1 inh 7.
Screening O=C(C1CCCCC1)N1CCN(c2ncccn2)CC1 returned SF-1 inh -4.
O=C(Nc1nccs1)c1ccc(Cl)s1 was read as SF-1 inh -58.
O=C(CCc1nc(-c2ccccc2F)no1)NCCc1ccccc1Cl was read as SF-1 inh -2.
For CSc1nc(=NC(C)=O)ss1 the results were SF-1 inh 18.
COc1ccc(-c2nc(N3CCOCC3)nc3nn4c(C)c(CCC(=O)O)c(C)nc4c23)cc1 was read as SF-1 inh 4.
`COc1ccc(-n2ccnc2SCC(=O)NCc2ccc3c(c2)OCO3)cc1` gave SF-1 inh -6.
`CCOCCCN(C(=O)c1ccco1)C(C(=O)NC1CCCC1)c1cccc(OC)c1OC` (stereo not drawn) gave SF-1 inh 10.
For CCOC(=O)c1cccc(NC(=O)Cn2cc3c(n2)CCC(C)C3)c1 (stereo not drawn) the results were SF-1 inh 13.
`Cc1ccc2[nH]c(-c3cccc(N)c3)cc2c1` gave SF-1 inh -51.
Screening CC(=O)c1sc(Nc2nc3ccc(F)cc3s2)nc1C returned SF-1 inh -53.
`ONC(=Nc1ccccc1)C(=Nc1ccccc1)NO` gave SF-1 inh 7.
COc1cccc(NC(=O)CSc2nnc(-c3cc(C)n(-c4ccccc4)c3C)o2)c1 was read as SF-1 inh 67*.
Screening O=C(Nc1nnc(C2CCCC2)s1)C1CCN(S(=O)(=O)c2ccc(Cl)cc2)CC1 returned SF-1 inh -1.
Cc1nn(S(=O)(=O)N2CCCCC2)c(C)c1Br was read as SF-1 inh -9.
`COc1ccccc1-c1nnc2sc(-c3ccc(N(C)C)cc3)nn12` gave SF-1 inh 64*.
Screening Cc1ccc(NC(=O)C2CCN(S(=O)(=O)c3cnc[nH]3)CC2)nc1 returned SF-1 inh 8.
`COc1ccc(O)c(C(=O)CC(=O)c2ccc(F)cc2)c1` gave SF-1 inh 52*.
CSc1nc(-c2ccccc2)nc2[nH]ccc(=O)c12 was read as SF-1 inh -12.
`COc1ccc(-n2c(Cc3cccn3C)nnc2SCC(=O)Nc2cccc(OC)c2)cc1` gave SF-1 inh -10.
`COc1ccc(OC)c(NC(=O)CSc2nnnn2-c2ccc3c(c2)OCO3)c1` gave SF-1 inh 91*.
For O=C(CSc1nnnn1-c1ccccc1)Nc1nsc(-c2ccc(Cl)cc2)n1 the results were SF-1 inh 88*.
N#CC1=C(N)C(C#N)(C#N)[C@H](c2ccncc2)[C@H]2CN(C(=O)OCc3ccccc3)CC=C12 was read as SF-1 inh 48*.
For COC(=O)C(C)Oc1ccc2c3c(c(=O)oc2c1)CCCCC3 (stereo not drawn) the results were SF-1 inh -12.
Screening c1ccc(-n2ncc3c(NCCN4CCCCC4)ncnc32)cc1 returned SF-1 inh -69.
Screening Nc1c(C(=O)Nc2ccc3c(c2)OCCO3)nnn1CCc1ccccc1 returned SF-1 inh -92.
Screening CN(Cc1ccco1)C(=O)c1ccc(N2CCCC2=O)cc1 returned SF-1 inh -10.
For O=C(NC1CCCCCC1)C1CCN(C(=O)Cc2ccccc2)CC1 the results were SF-1 inh 18.
Screening OC1CCCCC1Sc1nc2ccccc2s1 (stereo not drawn) returned SF-1 inh -59.
Screening O=C(COC(=O)Cn1cnc2ccccc21)NCCC1=CCCCC1 returned SF-1 inh -4.
For CCN(CC)CCNC(=O)C1c2cc(OC)c(OC)cc2C(=O)N2CCc3ccccc3C12 (stereo not drawn) the results were SF-1 inh -15.
For Cc1ccc(S(=O)(=O)c2nc(-c3ccco3)oc2SCC(=O)NCC2CCCO2)cc1 (stereo not drawn) the results were SF-1 inh -8.
`CCCCCOC(=O)c1[nH]c2c(c1C)C(=O)CC(c1ccco1)C2` (stereo not drawn) gave SF-1 inh 57*.
O=C(CSc1cccc2cccnc12)NCc1ccco1 was read as SF-1 inh 12.
Screening COc1ccc(-n2c(=S)[nH]c3cc(C(=O)NCCCN4CCCC4=O)ccc3c2=O)cc1 returned SF-1 inh -8.
`CCCCCCC1C(C#N)=C(N)OC2=C1C(=O)CC(C)(C)C2` (stereo not drawn) gave SF-1 inh -7.
`O=C(NC1CCCCC1)c1cc2nc3c(c(C(F)(F)F)n2n1)CCCC3` gave SF-1 inh -50.
For CCN(CC)c1ccc(-c2nn3c(-c4cccnc4)nnc3s2)cc1 the results were SF-1 inh 7.
Screening CC(=O)c1ccc(N2CCN(c3ccc(C(F)(F)F)cn3)CC2)cc1 returned SF-1 inh 58*.
`O=C(COc1ccc(-c2nnco2)cc1)NC1CCCc2ccccc21` (stereo not drawn) gave SF-1 inh -3.
For COc1ccc(Cl)cc1-n1c(=S)sc2c(=O)[nH]c(SCC(=O)NCC3CCCO3)nc21 (stereo not drawn) the results were SF-1 inh 5.
For CCOC(=O)c1cnc(-n2nc(C)cc2C)nc1NC1CCCCC1 the results were SF-1 inh 87*.
CSc1nncc(-c2ccc(F)cc2)n1 was read as SF-1 inh 17.
Screening O=C(Nc1ccc2c(c1)OCCO2)c1c(F)cccc1F returned SF-1 inh -56.
Screening Cc1cc(C)n(-c2nc(NC(C)(C)C)nc(NC(C)(C)C)n2)n1 returned SF-1 inh 53*.
Cn1c(SC2=CS(=O)(=O)c3ccccc32)nc2ccccc21 was read as SF-1 inh 68*.
C/C(N)=C(/C#N)C(=O)CSc1nc2ccc(C)cc2[nH]1 was read as SF-1 inh -77.
Screening COCCn1c(C2CCCCC2)nc2sc3ccccc3c(=O)c2c1=O returned SF-1 inh -2.
Screening Nc1nc(CSc2ncn(-c3ccccc3)n2)cs1 returned SF-1 inh -59.
`O=S1(=O)C=C(Sc2nc3ccccc3s2)c2ccccc21` gave SF-1 inh 93*.
For CN1CCN(C2=C(Cl)C(=O)N(c3cccc(Cl)c3)C2=O)CC1 the results were SF-1 inh 15.
For Cc1cccc(NC(=O)c2cc3ccccc3o2)c1 the results were SF-1 inh -90.
For COc1ccc(-n2c(C)cc(C(=O)Cn3c(NCCO)nc4ccccc43)c2C)cc1 the results were SF-1 inh -10.
Cc1ccc(-c2nsc3c(N4CCC(C(N)=O)CC4)ncnc23)cc1 was read as SF-1 inh 49*.
`O=C(Cn1cc2c(n1)CCCC2)NCC1CCCO1` (stereo not drawn) gave SF-1 inh 4.
`Cc1ccc(Nc2nc3nonc3[nH]c2=O)cc1` gave SF-1 inh -31.

Compound activity from PubChem BioAssay.
